Laboratory results: the supplement of paper PMC11732987, “Enantioselective OTUD7B fragment discovery through chemoproteomics screening and high-throughput optimisation” (Communications Chemistry, 2025)

Key:
Assay in all cases: log2 ratio of Biotin-Ahx-Ub-VS probe labelling (fragment/DMSO); higher = less target engagement (more negative = stronger competition), active = hit call of the paper (q ≤ 0.05, log2 ratio ≤ -1)
Conditions in all cases: compound concentration: 200 uM; treatment time: 3 h
OTUD6B = target: T1, OTUD6B (UniProt Q8N6M0)
T1 sequence (whole entry): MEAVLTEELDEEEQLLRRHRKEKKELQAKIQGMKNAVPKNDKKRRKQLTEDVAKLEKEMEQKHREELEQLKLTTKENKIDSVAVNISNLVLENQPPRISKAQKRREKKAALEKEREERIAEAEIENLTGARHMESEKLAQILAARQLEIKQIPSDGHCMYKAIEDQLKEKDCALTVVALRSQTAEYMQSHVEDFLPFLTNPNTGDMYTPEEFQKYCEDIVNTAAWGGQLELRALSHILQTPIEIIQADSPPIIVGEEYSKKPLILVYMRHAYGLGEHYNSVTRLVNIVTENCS
Procedure, shortened: (§1)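 Labelled DUBs from HEK293T lysate were NeutrAvidin-enriched, digested with LysC and trypsin, and run by diaPASEF LC-MS/MS. Before that, each 495 µg sample in Tris/CHAPS/IGEPAL buffer with protease inhibitors was treated in triplicate with fragment at 200 µM or vehicle for 3 h, then with Biotin-Ahx-Ub-VS at 0.5 µM final for 1 h. Values are average log2 ratios of fragment over vehicle by unpaired t-test, based on global-median-normalised Spectronaut label-free quantities from proteins with ≥2 unique peptides.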

OTUD7B = target: T2, OTUD7B (UniProt Q6GQQ9)
T2 sequence (whole entry): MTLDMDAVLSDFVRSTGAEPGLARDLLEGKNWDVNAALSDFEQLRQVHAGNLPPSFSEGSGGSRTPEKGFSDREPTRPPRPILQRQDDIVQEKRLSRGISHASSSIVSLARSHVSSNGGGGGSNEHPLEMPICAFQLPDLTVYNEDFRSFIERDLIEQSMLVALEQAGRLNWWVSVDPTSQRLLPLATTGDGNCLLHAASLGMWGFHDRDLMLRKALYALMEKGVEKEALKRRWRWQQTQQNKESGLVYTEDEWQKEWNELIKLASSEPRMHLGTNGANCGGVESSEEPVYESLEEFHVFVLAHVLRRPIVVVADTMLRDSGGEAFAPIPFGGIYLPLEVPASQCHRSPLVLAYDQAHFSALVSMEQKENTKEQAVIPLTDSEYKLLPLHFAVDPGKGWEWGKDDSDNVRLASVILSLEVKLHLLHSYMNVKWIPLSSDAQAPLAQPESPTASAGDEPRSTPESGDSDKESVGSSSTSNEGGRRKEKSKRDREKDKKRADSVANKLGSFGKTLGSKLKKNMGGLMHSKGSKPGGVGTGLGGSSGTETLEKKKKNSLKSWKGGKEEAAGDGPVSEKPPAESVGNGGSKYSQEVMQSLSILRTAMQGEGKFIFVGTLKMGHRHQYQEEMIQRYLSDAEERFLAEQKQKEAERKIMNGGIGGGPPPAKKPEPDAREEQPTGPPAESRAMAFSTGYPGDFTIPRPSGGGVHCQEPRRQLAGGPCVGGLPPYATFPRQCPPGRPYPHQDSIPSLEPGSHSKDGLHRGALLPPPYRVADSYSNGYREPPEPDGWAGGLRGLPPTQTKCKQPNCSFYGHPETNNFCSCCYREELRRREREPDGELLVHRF
Procedure, shortened: as §1

PRPF8 = PRPF8 (UniProt Q6P2Q9)
Procedure, shortened: as §1

PSMD7 = target: T3, PSMD7 (UniProt P51665)
T3 sequence (whole entry): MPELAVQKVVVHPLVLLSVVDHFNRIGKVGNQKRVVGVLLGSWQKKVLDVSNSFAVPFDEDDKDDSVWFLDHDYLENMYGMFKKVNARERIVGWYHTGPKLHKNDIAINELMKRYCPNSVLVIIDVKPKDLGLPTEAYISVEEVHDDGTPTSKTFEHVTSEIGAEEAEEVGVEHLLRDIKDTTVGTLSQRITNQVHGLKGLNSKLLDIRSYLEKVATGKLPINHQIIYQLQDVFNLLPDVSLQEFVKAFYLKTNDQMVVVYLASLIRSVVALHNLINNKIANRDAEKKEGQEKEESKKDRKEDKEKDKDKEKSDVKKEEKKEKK
Procedure, shortened: as §1

UCHL1 = UCHL1 (UniProt P09936)
Procedure, shortened: as §1

UCHL3 = target: T4, UCHL3 (UniProt P15374)
T4 sequence (whole entry): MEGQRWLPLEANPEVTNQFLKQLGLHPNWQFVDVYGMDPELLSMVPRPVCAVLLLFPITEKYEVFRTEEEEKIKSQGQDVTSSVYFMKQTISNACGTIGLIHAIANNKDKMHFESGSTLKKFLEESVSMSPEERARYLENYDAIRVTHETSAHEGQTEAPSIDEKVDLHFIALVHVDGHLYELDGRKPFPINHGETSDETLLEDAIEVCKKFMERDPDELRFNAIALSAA
Procedure, shortened: as §1

UCHL5 = target: T5, UCHL5 (UniProt Q9Y5K5)
T5 sequence (whole entry): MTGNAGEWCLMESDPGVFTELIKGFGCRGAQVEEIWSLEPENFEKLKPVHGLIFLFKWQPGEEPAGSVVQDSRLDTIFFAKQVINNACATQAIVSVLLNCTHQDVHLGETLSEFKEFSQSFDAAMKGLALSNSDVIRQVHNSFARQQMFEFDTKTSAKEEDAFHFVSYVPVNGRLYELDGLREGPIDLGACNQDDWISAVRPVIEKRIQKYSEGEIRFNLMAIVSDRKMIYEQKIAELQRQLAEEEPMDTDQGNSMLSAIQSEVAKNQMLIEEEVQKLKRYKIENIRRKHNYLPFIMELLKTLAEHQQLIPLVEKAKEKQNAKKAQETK
Procedure, shortened: as §1

USP10 = USP10 (UniProt Q14694)
Procedure, shortened: as §1

USP15 = target: T6, USP15 (UniProt Q9Y4E8)
T6 sequence (whole entry): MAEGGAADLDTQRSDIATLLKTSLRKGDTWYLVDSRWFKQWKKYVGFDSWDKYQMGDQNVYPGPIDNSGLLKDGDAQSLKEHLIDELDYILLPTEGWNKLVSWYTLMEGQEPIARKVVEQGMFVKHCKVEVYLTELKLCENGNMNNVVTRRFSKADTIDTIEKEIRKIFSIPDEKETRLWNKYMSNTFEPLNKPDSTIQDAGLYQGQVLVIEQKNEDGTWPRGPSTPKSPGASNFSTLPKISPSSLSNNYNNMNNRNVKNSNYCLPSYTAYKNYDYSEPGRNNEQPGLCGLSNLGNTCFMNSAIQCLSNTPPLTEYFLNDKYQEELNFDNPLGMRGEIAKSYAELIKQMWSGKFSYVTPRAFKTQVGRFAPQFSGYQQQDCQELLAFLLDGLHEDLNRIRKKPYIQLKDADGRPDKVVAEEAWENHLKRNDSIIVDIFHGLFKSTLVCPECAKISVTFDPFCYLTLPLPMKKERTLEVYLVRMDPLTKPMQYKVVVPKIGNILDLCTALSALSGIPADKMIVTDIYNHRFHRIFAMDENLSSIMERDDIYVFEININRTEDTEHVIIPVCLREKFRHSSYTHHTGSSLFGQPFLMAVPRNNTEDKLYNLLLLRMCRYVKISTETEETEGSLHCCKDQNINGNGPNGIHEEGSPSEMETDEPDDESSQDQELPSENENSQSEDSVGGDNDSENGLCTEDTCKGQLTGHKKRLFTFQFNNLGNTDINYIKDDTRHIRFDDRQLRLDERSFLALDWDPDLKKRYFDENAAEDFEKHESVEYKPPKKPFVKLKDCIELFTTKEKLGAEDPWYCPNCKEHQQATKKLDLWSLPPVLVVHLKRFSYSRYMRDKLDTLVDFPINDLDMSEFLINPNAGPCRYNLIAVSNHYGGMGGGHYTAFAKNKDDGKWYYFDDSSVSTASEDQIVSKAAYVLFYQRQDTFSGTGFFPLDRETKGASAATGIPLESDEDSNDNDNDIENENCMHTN
Procedure, shortened: as §1

Measured: log2 ratio of Biotin-Ahx-Ub-VS probe labelling

Chain of UCHL1 (P09936 whole entry, looked up): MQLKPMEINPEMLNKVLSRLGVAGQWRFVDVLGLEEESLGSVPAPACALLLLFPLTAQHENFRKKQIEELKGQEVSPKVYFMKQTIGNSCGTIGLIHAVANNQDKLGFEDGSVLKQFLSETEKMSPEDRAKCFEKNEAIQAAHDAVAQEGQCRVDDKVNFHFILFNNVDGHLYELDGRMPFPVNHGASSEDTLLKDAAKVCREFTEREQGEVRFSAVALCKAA
Chain of USP10 (Q14694 whole entry): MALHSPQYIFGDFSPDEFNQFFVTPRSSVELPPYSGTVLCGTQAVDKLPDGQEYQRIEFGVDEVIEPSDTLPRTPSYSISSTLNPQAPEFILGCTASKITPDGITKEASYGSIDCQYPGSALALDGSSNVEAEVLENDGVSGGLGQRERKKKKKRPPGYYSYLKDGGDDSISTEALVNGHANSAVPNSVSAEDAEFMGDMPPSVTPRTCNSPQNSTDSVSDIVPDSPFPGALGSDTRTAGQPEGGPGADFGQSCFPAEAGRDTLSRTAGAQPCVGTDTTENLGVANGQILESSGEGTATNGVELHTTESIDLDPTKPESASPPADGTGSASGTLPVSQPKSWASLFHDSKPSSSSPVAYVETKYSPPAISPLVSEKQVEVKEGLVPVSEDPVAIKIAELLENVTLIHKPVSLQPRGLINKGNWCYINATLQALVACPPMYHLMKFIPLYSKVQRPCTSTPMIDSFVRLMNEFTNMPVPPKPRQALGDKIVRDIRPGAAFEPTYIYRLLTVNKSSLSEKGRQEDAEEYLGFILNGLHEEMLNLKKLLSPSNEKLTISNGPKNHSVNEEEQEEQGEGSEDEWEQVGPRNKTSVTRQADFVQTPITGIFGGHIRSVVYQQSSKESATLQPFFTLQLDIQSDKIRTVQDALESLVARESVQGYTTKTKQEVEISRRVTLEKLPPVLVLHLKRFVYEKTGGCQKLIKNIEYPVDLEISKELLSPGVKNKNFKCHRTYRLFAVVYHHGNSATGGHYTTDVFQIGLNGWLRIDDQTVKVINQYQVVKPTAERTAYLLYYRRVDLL

CCc1c[nH]c(CNC(=O)CCl)n1.Cl
active: UCHL1 -1.33
inactive: OTUD6B -0.246 | OTUD7B -0.369 | PRPF8 0.073 | PSMD7 -0.469 | UCHL3 0.0893 | UCHL5 -0.335 | USP10 -0.218 | USP15 -0.538
